{"source": "PubChem BioAssay AID1224855", "about": "(National Center for Advancing Translational Sciences (NCATS), 2016)", "note": "Inconclusive results are not listed. The source made the active and inactive calls. Calls come from the whole dose curve; as a rule, active = well fitted inhibition curve with a large enough effect; inconclusive = small, poorly fitted or top-dose-only effect; inactive = no such curve, though single readings can be large or run the other way.", "data": [{"assay": "Confirmation assay for measurement of the activity of small molecule inhibitors on Zika virus induced Caspase-3 activity in human iPSC derived neural progenitor cells (hNPCs)", "settings": "hNPC ZIKV-induced caspase-3/7, Caspase-Glo luminescence, 6 h; series mostly up to 46.1 µM", "how_it_was_run": "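Apoptosis readout: caspase-3/7 luminescence in hNPCs infected with Zika virus (2 FFU/cell) for 6 h following 1 h compound pretreatment.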", "values": [{"smiles": "Cc1nc(N)sc1-c1ccnc(Nc2ccc(N3CCOCC3)cc2)n1", "Potency": "inactive"}, {"smiles": "COc1ccc(NC(=O)/C=C/c2ccc(Cl)cc2)cc1", "Potency": "2.45 µM (active)"}, {"smiles": "O=c1oc2cc(O)ccc2s1", "Potency": "inactive"}, {"smiles": "COc1cc2nc(N3CCN(C(=O)C4CCCO4)CC3)nc(N)c2cc1OC", "note": "(centres undefined)", "Potency": "9.75 µM (active)"}, {"smiles": "Nc1ccc(O)c(C(=O)O)c1", "Potency": "inactive"}, {"smiles": "O=C(Nc1ncc([N+](=O)[O-])s1)c1cccs1", "Potency": "1.23 µM (active)"}, {"smiles": "Oc1cc(O)cc(/C=C/c2ccc(O)c(O)c2)c1", "Potency": "4.89 µM (active)"}, {"smiles": "CCCCCCCC/C=C/C(=O)O", "Potency": "inactive"}, {"smiles": "Cc1c(NC(=O)c2ccc(C(C)(C)C)cc2)cccc1-c1cn(C)c(=O)c(Nc2ccc(C(=O)N3CCOCC3)cc2)n1", "Potency": "inactive"}, {"smiles": "O=c1c(-c2ccc(O)cc2)coc2cc(O)ccc12", "Potency": "13.8 µM (active)"}, {"smiles": "O=C(CS)Nc1ccccc1", "Potency": "inactive"}, {"smiles": "C[C@@H](N)c1ccc(C(=O)Nc2ccnc3[nH]ccc23)cc1", "Potency": "inactive"}, {"smiles": "O=C(O)[C@@H](c1ccc(OCc2ccc3ccccc3n2)cc1)C1CCCC1", "Potency": "6.9 µM (active)"}, {"smiles": "Cc1csc(NC(=O)c2sc3nc4c(c(C(F)(F)F)c3c2N)CCC4)n1", "Potency": "15.5 µM (active)"}, {"smiles": "CCN1CCC(n2cc(CNc3cc(Cl)c4ncc(C#N)c(Nc5ccc(F)c(Cl)c5)c4c3)nn2)CC1", "Potency": "inactive"}, {"smiles": "C[C@@H]1CCN(C(=O)CC#N)C[C@H]1N(C)c1ncnc2[nH]ccc12", "Potency": "inactive"}, {"smiles": "CCCCCNC(=O)N1CCC(CN(Cc2ccc(Cl)cc2)Cc2ccc([N+](=O)[O-])s2)C1", "note": "(centres undefined)", "Potency": "inactive"}, {"smiles": "Cc1cccc(/C=C/c2ccccc2)n1", "Potency": "8.69 µM (active)"}, {"smiles": "COc1cccc2c1C(=O)c1c(O)c3c(c(O)c1C2=O)C[C@@](O)(C(=O)CO)C[C@@H]3O[C@H]1C[C@H](N)[C@H](O[C@@H]2CCCCO2)[C@H](C)O1", "Potency": "inactive"}, {"smiles": "CC(C)c1ccc2oc3nc(N)c(C(=O)O)cc3c(=O)c2c1", "Potency": "1.73 µM (active)"}, {"smiles": "O=C(O)c1cccc(-c2noc(-c3ccccc3F)n2)c1", "Potency": "1.73 µM (active)"}, {"smiles": "CC=CC[C@@H](C)C(=O)[C@H]1C(=O)N[C@@H](C(C)C)C(=O)N(C)CC(=O)N(C)[C@@H](CC(C)C)C(=O)N[C@@H](C(C)C)C(=O)N(C)[C@@H](CC(C)C)C(=O)N[C@@H](C)C(=O)N[C@H](C)C(=O)N(C)[C@@H](CC(C)C)C(=O)N(C)[C@@H](CC(C)C)C(=O)N(C)[C@@H](C(C)C)C(=O)N1C", "Potency": "inactive"}, {"smiles": "Cc1oncc1C(=O)Nc1ccc(C(F)(F)F)cc1", "Potency": "1.38 µM (active)"}, {"smiles": "CCCCCCCCCCCC(=O)[O][Sn]([CH2]CCC)([CH2]CCC)[O]C(=O)CCCCCCCCCCC", "Potency": "inactive"}, {"smiles": "CS(=O)(=O)c1ccc(-c2cn3ccccc3n2)cc1", "Potency": "3.88 µM (active)"}, {"smiles": "C/C(=N\\O)c1ccc(OCC(=O)N2CCCCC2)cc1", "Potency": "7.74 µM (active)"}, {"smiles": "Cc1ccc(O)c(N=Nc2ccccc2)n1", "Potency": "1.23 µM (active)"}, {"smiles": "CC(=C(CCOC(=O)C(C)C)SSC(CCOC(=O)C(C)C)=C(C)N(C=O)Cc1cnc(C)nc1N)N(C=O)Cc1cnc(C)nc1N", "Potency": "inactive"}, {"smiles": "N#CC1(c2ccc(NC(=O)c3cccnc3NCc3ccncc3)cc2)CCCC1", "Potency": "inactive"}, {"smiles": "O=S(=O)(O)c1ccc2nc(-c3ccccc3)[nH]c2c1", "Potency": "1.23 µM (active)"}, {"smiles": "O=C(Nc1cc2cc[nH]c2cn1)c1ccccc1", "Potency": "3.46 µM (active)"}, {"smiles": "O=C(C=CC=Cc1ccc2c(c1)OCO2)N1CCCCC1", "Potency": "13.8 µM (active)"}, {"smiles": "CCCS(=O)c1ccc2nc(NC(=O)OC)[nH]c2c1", "note": "(centres undefined)", "Potency": "8.69 µM (active)"}, {"smiles": "COc1ccc(-c2coc3cc(O)ccc3c2=O)cc1", "Potency": "8.69 µM (active)"}]}]}
